# PrPC surface inh: inhibitors of human cell surface prion protein PrPC | 0.43% of 370,000 active | inhibition, % at 13.8 µM | P04156 | TR-FRET read-out; in the data active = inhibition above about 24%; also: 0% = median of the test wells and 100% = reference compound wells
# PfHsp40 rescue: restores yeast growth despite PfHsp40 toxicity | 0.68% of 340,000 active | growth rescue, % at 12.5 µM | S. cerevisiae expressing PfHsp40, growth rescue, ATP luminescence; in the data active = growth rescue above about 28%, passing the limit was not always enough; inconclusive = no clear call, values can overlap the other calls;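 also: yeast W303a lacking pdr1 and pdr3 grown in galactose medium; growth measured after three days at 30 °C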
# MazEF act: increases E. coli MazEF RNase cleavage of RNA; FAM/BHQ RNA-DNA oligo cleavage fluorescence, 5 h; P0AE70; activation, % at 20 µM; 0.32% of 350,000 active; AID 504720; in the data active = activation above about 50%
# Target sequence (P0AE70 whole entry, looked up): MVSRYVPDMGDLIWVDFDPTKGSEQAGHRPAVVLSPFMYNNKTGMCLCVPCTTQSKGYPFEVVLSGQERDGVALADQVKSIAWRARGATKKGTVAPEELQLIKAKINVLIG
# PrP UTR inh: suppresses PrP 5' UTR mRNA reporter expression; cell-based PrP 5' UTR mRNA reporter, plate reader; inhibition, % (test concentration not listed); 0.35% of 340,000 active; in the data active = inhibition above about 52%; also: 0 = median of the neutral control wells
# BJeLR lethal: BJeLR cell viability loss. BJeLR (HRASV12) viability, CellTiter-Glo ATP luminescence, 48 h. 0.17% of 300,000 active. inhibition, % (test concentration not listed); in the data active = inhibition above about 50%; inconclusive = no clear call, values can overlap the other calls
# DUSP3 inh: inhibitors of human VHR1 phosphatase (DUSP3) | P51452 | recombinant VHR phosphatase, pNPP absorbance | inhibition, % at 13.3 µM | 0.52% of 290,000 active | AID 1654; in the data active = inhibition above about 50%
# Target sequence (P51452 whole entry, looked up): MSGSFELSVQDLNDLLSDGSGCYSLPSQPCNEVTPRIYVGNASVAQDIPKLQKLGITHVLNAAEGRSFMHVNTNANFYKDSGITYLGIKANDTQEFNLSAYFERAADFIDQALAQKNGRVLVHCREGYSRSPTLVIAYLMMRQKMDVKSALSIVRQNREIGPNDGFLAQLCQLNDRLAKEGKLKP
# Numbers without * were called inactive; ? = inconclusive; · = no result shown; + = active, no number. Rows were chosen to be rich in hits. Some 2.1% of all compounds tested hit in one or more screens of this group.
SMILES,PrPC surface inh,PfHsp40 rescue,MazEF act,PrP UTR inh,BJeLR lethal,DUSP3 inh
Cc1cc(=O)c(C(=O)OC(C)C(=O)NC(N)=O)nn1-c1ccc(Cl)cc1 (stereo not drawn),2.1,-0.5,9.2,-21.1,-5.8,11.5
COc1ccccc1Nc1nc(N)nc(CCl)n1,-0.1,-0.5,-7.2,-31.2,-2.7,-10.3
CC(=O)Nc1ccc(OCC(O)Cn2c3ccccc3c3ccccc32)c(C)c1 (stereo not drawn),5.5,8.7,-12.0,-10.9,5.3,21.9
Cc1ccc(CNC(=S)NC2CCC(C(C)(C)C)CC2)cc1 (stereo not drawn),2.4,187.8*,-6.0,-13.6,-6.1,-15.2
Cn1c(=O)c2c(-c3ccccc3)n(-c3ccccc3Br)cc2n(C)c1=O,-5.8,·,·,·,·,·
Cc1cccc(-c2nc3c(c(SCC(=O)N4CCOCC4)n2)COC(C)(C)C3)c1,-7.7,-0.5,13.2,-4.2,4.4,59.8*
O=C(Nc1cccc(OC(F)(F)F)c1)C1Cc2c(-c3ccccc3Oc3ccccc3)ccnc2O1 (stereo not drawn),14.0,·,·,·,·,·
Cc1cc(C(=O)O[C@@H]2CCC[C@]3(C(=O)N(Cc4ccccc4)c4ccccc43)[C@H]2NC(=O)CCc2ccccc2)no1,-7.7,·,·,·,·,·
CCN1C=C(Cc2ccc(F)cc2)C2=C(C1)C(c1ccc(F)cc1)C(C#N)=C(N)O2 (stereo not drawn),-6.8,2.4,77.1*,2.1,0.5,21.8
O=C(c1ccncc1)N1CCN(c2ccc(F)cc2)CC1,-2.7,0.4,0.0,-5.2,0.3,24.3
Cc1cccc2cccnc12,3.0,0.3,0.1,-27.1,·,·
CCCc1c(-c2ccc(OC)cc2)ncn1CCc1ccccc1OC,17.5,·,·,·,·,·
COC1OC(COC(=O)c2ccccc2)C(OC(=O)c2ccccc2)C1OC(=O)c1ccccc1 (stereo not drawn),8.4,1.3,-5.0,-13.2,8.2,·
CC(=O)c1sc2nsc(SCCN3CCOCC3)c2c1N,-12.6,·,-15.5,·,-13.0,-2.7
COc1ccc(Cl)cc1CN1CCOCC1,-14.5,-1.7,-7.5,-8.8,-1.7,15.5
COC(=O)C1CC23C=CCN4CCC5(c6ccccc6NC15C2C)C43 (stereo not drawn),6.1,-0.4,3.3,-2.3,57.4*,8.6
C[C@@H](NC(=O)[C@@H]1Cc2ccccc2CN1)C(=O)NC1CCCCC1,-1.9,1.0,2.7,-16.7,-10.0,-18.0
Nc1ccc2ncccc2c1N,0.6,-0.2,15.5,-14.6,·,1.5
O=C(O)CN1CCNCCN(CC(=O)O)CCNCC1,2.5,106.6*,-12.6,-14.8,·,·
CCc1ccc(N2C(=O)CN(Cc3ccc(OC)c(OC)c3)C2=S)cc1,9.0,31.4*,1.6,-9.1,8.3,-4.5
CC(C)C(=O)Nc1ccc(C(=O)Nc2ccc(S(=O)(=O)N3CCOCC3)cc2)cc1,·,1.7,5.9,-12.1,-1.1,26.1
CCn1cc(C(=O)O)c(=O)c2cc(Br)ccc21,2.5,32.9*,2.3,-20.5,-3.2,0.3
Cc1ccc(S(=O)(=O)NCc2ccc(C(=O)N3CCN(c4ccccc4)CC3)cc2)cc1,-13.0,0.3,-2.9,-9.7,2.3,52.7*
CN(C)CCOc1ccc(-c2c(-c3ccccc3)sc3ccccc23)cc1,-12.4,32.7*,6.0,-14.3,·,·
COc1ccc(NC(=O)CSc2nc3n[nH]c(C)c3c(=N)n2-c2ccc(Cl)c(C)c2)cc1OC,·,1.0,110.9*,4.7,3.9,3.7
SMILES,PrPC surface inh,PfHsp40 rescue,MazEF act,PrP UTR inh,BJeLR lethal,DUSP3 inh
CCOC(=O)[C@@H]1CSCCS(=O)(=O)N1Cc1ccccc1,-3.2,·,·,·,·,·
CCOc1ccc(-c2[nH]ncc2Oc2cccc(OC)c2)c(O)c1,-1.9,336.5*,11.6,-8.6,0.2,21.7
O=C(Nc1ccc(OCc2ccccc2)cc1)c1cccnc1,2.1,6.7,-10.6,-42.3,-12.8,32.9
Nc1[nH]c(C(=O)c2ccccc2)c(-c2ccc(Cl)cc2)c1C(=O)NCc1ccccc1,-0.5,·,·,·,·,·
O=C(O)C[C@@H]1C(=O)O[C@@H]2C(COC(=O)c3cc(O)c(O)c(O)c3)O[C@@H](OC(=O)c3cc(O)c(O)c(O)c3)[C@@H](OC(=O)c3cc(O)c(O)c4c3[C@H]1[C@H](O)C(=O)O4)[C@H]2OC(=O)c1cc(O)c(O)c(O)c1 (stereo partly drawn),·,·,·,·,·,113.8*
COC(C(=O)Nc1ccnn1C1CCN(C(=O)c2ccc(C)cc2)CC1)c1ccccc1 (stereo not drawn),2.0,-0.3,2.1,-17.8,-1.7,51.3*
O=[N+]([O-])c1c(Nc2ccccn2)cc(Cl)c2nonc12,-7.6,1.5,-20.1,-17.2,111.8*,4.4
CN=C(Nc1ccc(Br)cc1)SC1CC(=O)N(c2ccc(OC)cc2)C1=O (stereo not drawn),6.1,43.4*,-3.7,-16.3,-1.9,34.0
COc1ccc(-c2cc(C)no2)cc1S(=O)(=O)N1CCOc2ccc(C)cc21,-1.0,0.5,76.2*,-20.9,-11.8,-0.7
O=C(O)c1cc(N2N=C(C(F)(F)F)/C(=C/C=C/c3ccco3)C2=O)ccc1Cl,2.2,112.3*,-27.0,-26.4,·,48.3
N#CC1=C(N)C(C#N)(C#N)C2(C(=O)Nc3ccccc32)C2CCCC=C12 (stereo not drawn),0.3,30.2*,2.7,-40.5,-14.2,11.3
Cc1ccc(C)c(/C=C/C(=O)c2ccccc(=O)c2O)c1,4.2,223.7*,-11.1,7.2,37.4,0.5
CC(C(=O)OCC(=O)c1ccccc1)N1C(=O)C2C3CCC(C3)C2C1=O (stereo not drawn),-4.8,-0.1,-3.6,-60.2,3.9,54.4*
CCc1ccc(S(=O)(=O)Nc2cc(SCC(=O)O)c(O)c3ccccc23)cc1,-14.4,0.6,-21.8,-8.0,-1.4,33.3
Cc1ccc(C)c(NC(=O)CN(C)C(=O)c2ccccc2OCc2ccccc2Cl)c1,11.0,-0.3,3.2,-31.1,4.1,·
O=C(OCc1cn(Cc2c(F)cccc2F)nn1)N1CCCC1,-3.5,·,·,·,·,·
C[C@@]12C(=O)Nc3ccc(Cl)cc3C(=O)N1[C@H]1c3ccccc3OC[C@@H]1[C@@H]2c1ccccc1,·,118.1*,-10.0,-24.8,·,·
Cc1nnc(SCC(=O)NC2CC2)n1-c1ccccc1,0.3,-0.7,-2.2,-6.4,-0.3,-11.2
Cc1ccc2c(c1)CC1(CN2C)C(=O)NC(=O)N(c2ccc(C)c(C)c2)C1=O (stereo not drawn),-0.2,-0.3,-3.8,-24.3,1.8,50.5*
Cc1ccc(C(=O)OCC(=O)Nc2c(C)n(C)n(-c3ccccc3)c2=O)cc1[N+](=O)[O-],10.2,1.1,50.0*,-23.1,1.0,14.4
O=C(NCc1cccs1)C1CCN(S(=O)(=O)c2cccc([N+](=O)[O-])c2)CC1,-5.7,-0.8,4.9,-30.5,7.4,-2.6
Cc1ccc(NC(=O)Cn2nnc(-c3ccccc3F)n2)c(C)c1,-3.5,·,·,·,·,·
O=Cc1ccccc1-n1cncn1,-5.1,-0.7,-1.4,79.8*,-5.2,17.5

# High-throughput results: PubChem BioAssay, several laboratories
